The sample as a whole holds a higher share of hits than the screen did.
HIV RNase H inh-1: inhibitors of HIV-1 reverse transcriptase RNase H; inhibition, % at 10 µM; P04585; RT-RNase H RNA/DNA duplex cleavage, fluorescence; AID 565; actives 1.9% (n = 65,000); in the data active = inhibition above about 50%
RmlCD inh mix: RmlC/RmlD inhibition, mixture screen. actives 0.39% (n = 110,000). RmlC/RmlD coupled enzyme inhibition, 384-well mixture HTS. inhibition, % at 5.5 µM. AID 1532; in the data active = inhibition above about 30%, passing the limit was not always enough
HIV RNase H inh-2: confirmation of HIV-1 reverse transcriptase RNase H inhibitors. Recombinant RT RNase H, fluorescent RNA/DNA duplex cleavage. shares compounds with HIV RNase H inh-1. inhibition, % at 10 µM. actives 39% (n = 1,000); in the data active = inhibition above about 48%
The depositor's hits bear a star.

Screening O=C(N1CCOCC1)N1CCC(n2nnc3cc(F)ccc32)CC1 returned HIV RNase H inh-1 84*, RmlCD inh mix 14 and HIV RNase H inh-2 34.
CCOC(=O)C1C(=O)NC(SCC(N)=O)=C(C#N)C1c1ccccc1OCC (stereo not drawn) was read as HIV RNase H inh-1 66*, RmlCD inh mix -10 and HIV RNase H inh-2 -1.
For Clc1ccc(/C=N/c2c(-c3ccco3)nc3ccccn23)cc1 the results were RmlCD inh mix 17.
For O=C(c1csc2c1CCCC2)N1CCN(c2cccc(C(F)(F)F)c2)CC1 the results were RmlCD inh mix 1.
c1c2c(cc3sc(N4CCOCC4)nc13)OCO2 was read as HIV RNase H inh-1 72*, RmlCD inh mix -26 and HIV RNase H inh-2 62*.
COc1ccc(N2C(=O)C(Cl)=C(N3CCN(Cc4ccccc4)CC3)C2=O)cc1 was read as HIV RNase H inh-1 90*, RmlCD inh mix -11 and HIV RNase H inh-2 24.
`C=CCC(CC=C)(NC(=O)c1ccccc1C)c1ccccc1` gave RmlCD inh mix 8.
`CCN(c1ccc2c(c1)OCO2)S(=O)(=O)c1cc(Br)cc2c1N(C(C)=O)CC2` gave RmlCD inh mix -5.
For Cc1cc(NC(=O)CN2CCc3ccccc3C2)nc2c1c(=O)oc1ccccc12 the results were HIV RNase H inh-1 58* and HIV RNase H inh-2 48.
CC(=O)NCCCc1c[nH]c2ccc(Cl)cc12 was read as HIV RNase H inh-1 -4 and RmlCD inh mix -8.
For COc1ccc(C2=NO[C@@H]3C(=O)N(c4ccc(C)cc4C)C(=O)[C@H]23)cc1OC the results were HIV RNase H inh-1 54*, RmlCD inh mix -10 and HIV RNase H inh-2 -7.
`OCC[C@@H]1C[C@H](O)[C@@H](O)[C@]2(CCCO2)O1` gave RmlCD inh mix -9.
Screening CCn1c(CNC(=O)Cc2ccc(OC)cc2)nnc1SCC(=O)Nc1nccs1 returned HIV RNase H inh-1 3 and RmlCD inh mix -5.
Screening c1ccc(N2CCN(c3nc4cc5c(cc4s3)OCO5)CC2)cc1 returned HIV RNase H inh-1 76*, RmlCD inh mix 13 and HIV RNase H inh-2 76*.
For Cc1ccc(-c2csc(NC(=O)c3cccc(N4C(=O)CCC4=O)c3)n2)o1 the results were HIV RNase H inh-1 57*, RmlCD inh mix -6 and HIV RNase H inh-2 24.
Cc1noc(NS(=O)(=O)c2ccc(NC(=O)CSc3nc4c(cc3C#N)CCC4)cc2)c1C was read as HIV RNase H inh-1 78*, RmlCD inh mix -10 and HIV RNase H inh-2 inconclusive.
`O=C(CSc1nnc(Nc2ccccc2F)s1)NCc1ccco1` gave HIV RNase H inh-1 33 and RmlCD inh mix -8.
Screening CC1CC(C)CN(S(=O)(=O)c2ccc(C(=O)Nc3nnc(-c4cccs4)o3)cc2)C1 (stereo not drawn) returned HIV RNase H inh-1 74* and HIV RNase H inh-2 inconclusive.
For CC1SC(c2ccc(Cl)cc2Cl)NC1=O (stereo not drawn) the results were RmlCD inh mix -9.
`CC1CCC(C(=O)NC(C(=O)NCc2cccnc2)C(C)C)CC1` (stereo not drawn) gave RmlCD inh mix 9.
For CCN(CC)C(=O)C1CCN(Cc2ccc(Br)cc2)CC1 the results were HIV RNase H inh-1 -11 and RmlCD inh mix -9.
For CCCc1cc(C(=O)Nc2cccc(C(C)=O)c2)no1 the results were HIV RNase H inh-1 -7 and RmlCD inh mix 3.
`Nc1c(S(=O)(=O)c2cccc(Cl)c2)c2nc3ccccc3nc2n1/N=C/c1ccc(O)c(O)c1` gave HIV RNase H inh-1 92*, RmlCD inh mix -2 and HIV RNase H inh-2 58*.
For Clc1ncc(CN2CCN(Cc3ccccc3)CC2)s1 the results were RmlCD inh mix 5.
Cc1ccc(C2CC(=O)NC(SCCC(C)C)=C2C#N)cc1 (stereo not drawn) was read as HIV RNase H inh-1 65*, RmlCD inh mix 3 and HIV RNase H inh-2 10.
`O=C(c1ccc(F)cc1)C1CCN(C(=O)c2ccncc2)CC1` gave HIV RNase H inh-1 88*, RmlCD inh mix -34 and HIV RNase H inh-2 42.
For O=C(N1CCN(c2ccccn2)CC1)N1c2ccccc2Sc2ccccc21 the results were HIV RNase H inh-1 -30.
Screening Cc1nc(C(=O)NCc2ccccc2)sc1C1(C)CC(c2ccccc2)=NO1 (stereo not drawn) returned RmlCD inh mix -10.
Screening COc1ccc(Oc2c(C)oc3c(CN(C)C)c(O)ccc3c2=O)cc1 returned HIV RNase H inh-1 -1 and RmlCD inh mix 23.
For C=CCn1c(SCC(=O)Nc2ccccc2OC)nnc1-c1ccco1 the results were HIV RNase H inh-1 7 and RmlCD inh mix 30.
Screening COc1ccc(OC)c(NC(=O)CSc2ncnc3c2cnn3-c2ccccc2Cl)c1 returned RmlCD inh mix 18.
For CCO[C@H]1OC(C(=O)NCc2ccccc2)=C[C@@H](C(C)(C)C)[C@@H]1CCCO the results were RmlCD inh mix 2.
`CCOC(=O)N1CCC(N2Cc3cccc(C(=O)NCc4ccc(OC)cc4)c3C2=O)CC1` gave HIV RNase H inh-1 73* and HIV RNase H inh-2 44.
Cn1nc(-c2ccc(C(=O)Nc3cccc(Cl)c3)cc2)c2ccccc2c1=O was read as RmlCD inh mix 8.
Screening CCc1c(C)c2cc(Cl)c(O)c(CN3CCCCC3)c2oc1=O returned HIV RNase H inh-1 -7 and RmlCD inh mix 114.
For N#Cc1nc(-c2ccc(OCc3ccc(Cl)cc3)cc2)oc1NCc1cccnc1 the results were HIV RNase H inh-1 76*, RmlCD inh mix -15 and HIV RNase H inh-2 65*.
Screening COc1nc(-c2ccc(Cl)cc2)ccc1-c1noc(-c2ccncc2)n1 returned HIV RNase H inh-1 64* and HIV RNase H inh-2 48.
Screening CCCNC(=O)c1ccccc1NC(=O)c1ccccc1N(C)S(=O)(=O)c1ccc(C)cc1 returned RmlCD inh mix 5.
N#Cc1cc2c(nc1SCC(=O)Nc1sc3c(c1C#N)CCC3)CCCCC2 was read as HIV RNase H inh-1 66*, RmlCD inh mix -9 and HIV RNase H inh-2 23.
Screening C1CNCCNCCCNCCNC1 returned HIV RNase H inh-1 -4.
NC(=O)CC(NC(=O)c1ccccc1)c1ccc(NCCc2ccc(Cl)cc2)c([N+](=O)[O-])c1 (stereo not drawn) was read as RmlCD inh mix 7.
For CCCC(=O)Nc1cc(C)c2c(=O)oc3ccccc3c2n1 the results were HIV RNase H inh-1 -18 and RmlCD inh mix 8.
For C(=C/c1ccnc2nc(SC/C=C/c3ccccc3)nn12)/c1ccccc1 the results were RmlCD inh mix 6.
Screening COc1cc(-c2nnc(COC(=O)c3c4c(nc5ccccc35)CCCC4)o2)cc(OC)c1OC returned RmlCD inh mix -10.
Cc1cc(C(=O)CSc2nnc(-c3cccs3)n2Cc2ccccc2)c(C)n1C was read as HIV RNase H inh-1 -47 and RmlCD inh mix -13.
CN1CCN(C2=C(Cl)C(=O)N(Cc3ccccc3)C2=O)CC1 was read as HIV RNase H inh-1 -28 and RmlCD inh mix 12.
Cc1[nH]c2ccccc2c1C(=O)CSc1nc2cc(S(=O)(=O)N3CCCCC3)ccc2o1 was read as HIV RNase H inh-1 36 and RmlCD inh mix 1.
Screening c1ccc(CCc2nn3c(Cc4ccccc4)nnc3s2)cc1 returned HIV RNase H inh-1 90*, RmlCD inh mix -10 and HIV RNase H inh-2 20.
`CC(C)CC(NC(=O)C(COC(C)(C)C)NC(=O)C(Cc1ccc(O)cc1)NC(=O)C(CO)NC(=O)C(Cc1c[nH]c2ccccc12)NC(=O)C(Cc1cnc[nH]1)NC(=O)C1CCC(=O)N1)C(=O)N[C@@H](CCCN=C(N)N)C(=O)N1CCCC1C(=O)NNC(N)=O` (stereo partly drawn) gave RmlCD inh mix -9.
`NC(=O)CC(NC(=O)Cc1cccc2ccccc12)c1ccc(NC2CCCCCCC2)c([N+](=O)[O-])c1` (stereo not drawn) gave RmlCD inh mix 5.
For COc1ccc(S(=O)(=O)N2Cc3ccccc3CC2C(=O)Nc2nccs2)cc1 (stereo not drawn) the results were RmlCD inh mix 7.

From PubChem BioAssay
